Assay outcomes: PubChem, National Center for Advancing Translational Sciences (NCATS)
DT40 TDP1 CPT – growth inhibition of DT40 Tdp1-/-;hTDP1 cells with camptothecin (screen for TDP1 inhibitors); chicken DT40 Tdp1-/-;hTDP1 cells + 20 nM CPT, ATP luminescence, 48 h; Potency, µM (doses to about 46.2 µM), actives largely listed as inhibitors; 420,000 compounds, 12% hits; AID 686979; note: nearly all actives have a fitted effect of over 55% in size
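Cell growth measured by CellTiter-Glo luminescence after a minimum 48 h, 37 C compound exposure with 20 nM CPT in Tdp1-knockout DT40 cells stably expressing hTDP1, seeded 400/well; qHTS titration format.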
uPA generation – inhibitors of cell surface uPA generation. cell surface uPA generation assay, qHTS. Potency, µM (series often up to 38.3 µM), most hits filed as inhibitors. 330,000 compounds, 0.31% hits; active = well fitted inhibition curve with a large enough effect; inconclusive = small, poorly fitted or top-dose-only effect; inactive = no such curve, though single readings can be large or run the other way; tested in mouse RAW 264.7 cells; note: nearly all actives have a fitted effect of over 55% in size
HT1080 IDH1KD tx – HT-1080 IDH1 knockdown cell toxicity (counter line); HT-1080 IDH1 knockdown viability, ATP luminescence, 48 h; Potency, µM (titrated, usually from 46.1 µM), actives largely listed as cytotoxic; 360,000 compounds, 2% hits
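Using the IDH1-knockdown HT-1080 line run in the same batch and compound series as the NT line, viability after 48 h at 37 °C was determined by CellTiter-Glo luminescence and expressed as % activity.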
HT1080NT lethal – kills 2HG-producing HT-1080-NT fibrosarcoma cells; HT-1080-NT fibrosarcoma viability, CellTiter-Glo ATP luminescence, 48 h; Potency, µM (series often up to 46.1 µM), most hits filed as cytotoxic; 360,000 compounds, 1.6% hits; AID 686970;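 note: NT is the 2HG producing partner of a matched IDH1 knockdown line; nearly all actives have a fitted effect of over 55% in size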
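Viability of the 2HG-overproducing fibrosarcoma line after 48 hours of compound exposure at 37 degrees C was determined by luminescence with CellTiter-Glo, and concentration-effect curves were then fitted and categorized.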
IL-1B inflam inh – blocks inflammasome-driven IL-1 beta release; activity change, % at 57.5 µM; 360,000 compounds, 4.7% hits; THP-1 LPS/ATP IL-1B secretion, AlphaLISA, 16 h; active compounds read low; in the data active = activity change below about -50%; inconclusive = mostly about -30% to -49%
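Secreted IL-1B measured by AlphaLISA bead assay after 16 h compound exposure of THP-1 cells; compounds (final up to 57.5 uM) added 1 h before LPS (250 ng/mL) and ATP (1.25 mM) stimulation; lower signal means less secretion.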
DT40 TDP1 no CPT – qHTS for Inhibitors of human tyrosyl-DNA phosphodiesterase 1 (TDP1): qHTS in cells in absence of CPT | DT40 Tdp1-/- hTDP1 cells, no CPT, ATP luminescence, 48 h | Potency, µM (top dose mostly 46.2 µM), most hits filed as inhibitors | 420,000 compounds, 15% hits | AID 686978, 2013; note: nearly all actives have a fitted effect of over 55% in size
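Growth of hTDP1-complemented DT40 Tdp1-knockout cells is measured by ATP luminescence after at least 48 hr compound exposure at 37 °C, with DMSO substituting for the 20 nM CPT used in the parallel screen.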
Each line names hits and unclear results; the compound was inactive in the other large screens. Rows were chosen to be rich in hits. Some 19% of all compounds tested hit in one or more screens of this group. Unless noted, calls come from the whole dose curve; as a rule, active = well fitted curve in the direction sought with a large enough effect; inconclusive = small, poorly fitted or top-dose-only effect, or another doubt; inactive = no such curve, though single readings can be large; an effect the other way counts as inactive or inconclusive.

COc1cc(SC)ccc1C(=O)NCCc1ccccc1	DT40 TDP1 CPT 14.6µM, HT1080 IDH1KD tx inconclusive
CCOc1ccc(CCNC(=O)c2ccc3c(Cl)c4c(nc3c2)CCCC4)cc1	DT40 TDP1 CPT inconclusive, DT40 TDP1 no CPT 23.1µM (no result: uPA generation, HT1080 IDH1KD tx, HT1080NT lethal, IL-1B inflam inh)
CCn1c(=O)cc(OCC(=O)N(C)C2CCCCC2)c2ccccc21	DT40 TDP1 CPT inconclusive
COc1ccc(C(=O)C[C@@H]2OC[C@H](Cc3ccccc3)N2S(=O)(=O)c2ccc(C)cc2)cc1OC	DT40 TDP1 CPT inconclusive, DT40 TDP1 no CPT inconclusive (no result: uPA generation)
COc1ccc(NC(=O)CCC(=O)N2CCCC2)c([N+](=O)[O-])c1	none
CC(=O)N(C(C)=O)C1=C(C#N)C2(CCCCC2)Cc2ccccc21	HT1080 IDH1KD tx inconclusive, HT1080NT lethal inconclusive, IL-1B inflam inh -73.7
CCc1cc(S(=O)(=O)N2CCN(C(=O)c3ccco3)CC2)ccc1OC	DT40 TDP1 CPT inconclusive, DT40 TDP1 no CPT inconclusive
CCOc1ccc(OCCNC(=O)C(NC(=O)c2c(F)cccc2F)C(C)C)cc1 (stereo not given)	none
CCc1ccc(S(=O)(=O)NCc2cn3ccsc3n2)s1	DT40 TDP1 no CPT inconclusive
OC(CNCCN1CCNCC1)Cc1ccccc1 (stereo not given)	none
CC1CCN(C(=O)Nc2ccc3nc(-c4ccco4)c(-c4ccco4)nc3c2)CC1	DT40 TDP1 CPT 11µM, DT40 TDP1 no CPT inconclusive (no result: uPA generation, HT1080 IDH1KD tx, HT1080NT lethal, IL-1B inflam inh)
COc1cc2cc(CN(CCc3cccc(C)c3)C(=S)NCCCN(C)C)c(=O)[nH]c2cc1OC	IL-1B inflam inh inconclusive, DT40 TDP1 no CPT inconclusive
NS(=O)(=O)c1ccc(N2C(=O)CCCC2=O)cc1	none (no result: uPA generation)
C=CC[C@@H](Cc1ccc(F)cc1)C(=O)OC[C@@H]1CCCN1C(=O)[C@H](CC=C)CC(=O)N[C@H](CO)Cc1ccccc1	DT40 TDP1 CPT inconclusive, IL-1B inflam inh -70, DT40 TDP1 no CPT 18µM
Cc1ccc(C2CC(c3cccs3)=NN2C(=O)CSc2nc3ccccc3o2)cc1 (stereo not given)	DT40 TDP1 CPT 14.6µM, IL-1B inflam inh inconclusive, DT40 TDP1 no CPT inconclusive
CCn1c(SCC(N)=O)nc2sc3c(c2c1=O)CCN(C)C3	DT40 TDP1 CPT 23µM, DT40 TDP1 no CPT 13µM
COc1cc2c(cc1OC)C1=NC(=O)CN1C(SCc1ccccc1)=N2	DT40 TDP1 CPT 18µM, DT40 TDP1 no CPT 9.2µM
COc1cccc(-n2c(=O)c3c(C)c(C)sc3n(CC(=O)Nc3ccccc3OC)c2=O)c1	none (no result: uPA generation, HT1080 IDH1KD tx, HT1080NT lethal, IL-1B inflam inh)
Clc1ccc(N2CCN(c3ccnc(Cl)n3)CC2)cc1	HT1080NT lethal inconclusive, DT40 TDP1 no CPT inconclusive
Cc1ccc(-c2nc3sccn3c2Nc2ccccc2C)cc1	DT40 TDP1 CPT inconclusive, DT40 TDP1 no CPT 23µM (no result: uPA generation, HT1080 IDH1KD tx, HT1080NT lethal, IL-1B inflam inh)
Cc1cc(C(=O)N2CCCC(C(=O)c3ccc(Oc4ccccc4)cc3)C2)n[nH]1 (stereo not given)	DT40 TDP1 CPT 21µM, IL-1B inflam inh inconclusive, DT40 TDP1 no CPT 13µM
CCN1C(C(=O)c2ccccc2)=C(OC(=O)COc2ccc(OC)cc2)c2ccccc2S1(=O)=O	DT40 TDP1 CPT 5.17µM, DT40 TDP1 no CPT 4.61µM (no result: uPA generation, HT1080 IDH1KD tx, HT1080NT lethal, IL-1B inflam inh)
Oc1ccc(N2CCN(C(=S)NCCc3ccccc3)CC2)cc1	DT40 TDP1 CPT 6.5µM, HT1080 IDH1KD tx 3.7µM, HT1080NT lethal inconclusive, DT40 TDP1 no CPT 8.2µM
CCO[C@@H]1OC(C(=O)N2CCN(Cc3ccccc3)CC2)=C[C@H](c2coc3ccccc3c2=O)[C@H]1CCCO	DT40 TDP1 CPT 8.2µM, DT40 TDP1 no CPT 7.31µM
Cc1ccc(C(=O)N/N=C\c2ccc([N+](=O)[O-])o2)cn1	DT40 TDP1 CPT inconclusive, HT1080 IDH1KD tx inconclusive, IL-1B inflam inh inconclusive, DT40 TDP1 no CPT 12µM
COc1cc(Br)c(/C=C/c2ccc3cccc(O)c3n2)cc1OC	DT40 TDP1 CPT 12µM, DT40 TDP1 no CPT 13µM
COc1cc(C(=O)NC2CC2)cc(OC)c1OC	none (no result: uPA generation)
